Here are results for 10 compounds from PubChem BioAssay (NCATS).

Assay [1] is described as follows: qHTS assay to identify small molecule inhibitors of chordoma cells - UCH-1 (AID 1259355). For Potency: series mostly up to about 46 µM. Note: nearly all actives have a fitted effect of over 55% in size. In short, it runs like this:
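800 cells/well, overnight attach; compounds pinned at 15 concs, then auranofin/camptothecin/doxorubicin/rubitecan/topotecan combo added; 48hr 37 C, 5% CO2; CellTiter-Glo, 30min RT, luminescence.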
A general note: In qHTS, concentration-response curves come from the screen itself.

Assay [2] in a line: qHTS assay to identify small molecule inhibitors of chordoma cells - UCH-2 (AID 1259356).

Records with an inconclusive call do not appear. Active and inactive are the calls of the source. Calls come from the whole dose curve; as a rule, active = well fitted curve in the direction sought with a large enough effect; inconclusive = small, poorly fitted or top-dose-only effect, or another doubt; inactive = no such curve, though single readings can be large; an effect the other way counts as inactive or inconclusive.
Potency is the fitted concentration of half-maximal effect.

Consider `C=C1CC[C@H](O)CC1=C/C=C1\CCC[C@]2(C)[C@@H]([C@H](C)/C=C/[C@H](C)C(C)C)CC[C@@H]12`, for which the Potency entry in assay [1] and in assay [2] was “inactive” in each case.

Consider `CCC(=O)c1ccc2c(c1)N(CCCN1CCN(CCO)CC1)c1ccccc1S2`, for which the Potency result in assay [1] and in assay [2] was “inactive” throughout.

For `Cn1c(O)c(N=NC(N)=S)c2ccccc21`, the Potency result in assay [1] and in assay [2] was “inactive” in each case.

As for `COc1cc(NCCCC(C)N)c2ncccc2c1` (centres undefined), the Potency entry in assay [1] was “inactive”. The Potency in assay [2] is 9.2 µM (active).

With `S=C1SCN(Cc2ccccc2)CN1Cc1ccccc1`, the Potency result in assay [1] and in assay [2] was “inactive” each time.

With `CN(C)c1ccc(C(=C2C=CC(=[N+](C)C)C=C2)c2c(O)c(S(=O)(=O)[O-])cc3cc(S(=O)(=O)O)ccc23)cc1`, the Potency in assay [1] is 14.1 µM (active).

`O=C(Nc1ccc(O)cc1)c1ccccc1O`: the Potency entry in assay [1] and in assay [2] was “inactive” throughout.

Take `CC1=C[C@H](O)CC(C)(C)[C@H]1/C=C/C(C)=C/C=C/C(C)=C/C=C/C=C(C)/C=C/C=C(C)/C=C/C1=C(C)C[C@@H](O)CC1(C)C`: the Potency entry in assay [1] and in assay [2] was “inactive” in each case.

Take `O=C(OC[C@H]1O[C@@H](OC(=O)c2cc(O)c(O)c(OC(=O)c3cc(O)c(O)c(O)c3)c2)[C@H](OC(=O)c2cc(O)c(O)c(OC(=O)c3cc(O)c(O)c(O)c3)c2)[C@@H](OC(=O)c2cc(O)c(O)c(OC(=O)c3cc(O)c(O)c(O)c3)c2)[C@@H]1OC(=O)c1cc(O)c(O)c(OC(=O)c2cc(O)c(O)c(O)c2)c1)c1cc(O)c(O)c(OC(=O)c2cc(O)c(O)c(O)c2)c1`: the Potency in assay [1] was 15.8 µM (active); in assay [2], 16.4 µM (active).

Consider `COc1ccc2c(c1)OC(C)(C)C(c1ccccc1)C2c1ccc(OCCN2CCCC2)cc1` (centres undefined), for which the Potency result in assay [1] and in assay [2] was “inactive” throughout.
